TrxR1 substrate = is turned over as a substrate by rat TrxR1; AID 588456; O89049; purified TrxR1 substrate turnover, NADPH consumption readout; actives 0.01% (n = 390,000); Potency, µM (series often up to 114 µM), inactives show at the top dose activity change, negative = substrate turnover; note: potency is the fitted concentration of half-maximal effect; nearly all actives have a fitted effect of over 50% in size
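Rat TrxR1, dispensed at 90 nM, was prereduced with 400 uM NADPH (final) for 5 min at ~22 deg C, then incubated with compound 15 min before 400 uM selenite. A first-read NADPH fluorescence drop versus no-compound background flagged substrates.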
IDH1 R132H inh = human IDH1 R132H inhibition; O75874; IDH1-R132H enzyme, NADPH consumption, diaphorase/resazurin fluorescence; Potency, µM (highest dose often 76.6 µM), inactives show at the top dose activity change, negative = inhibition, hits mostly inhibitors; actives 0.093% (n = 390,000); AID 602179; note: potency is the fitted concentration of half-maximal effect; nearly all actives have a fitted effect of over 65% in size
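IDH1-R132H (0.5 ug/mL) preincubated 30 min with compound, then NADPH (0.016 mM) and alpha-KG (2 mM) added; 80 min at RT, pH 7.5. Remaining NADPH coupled via diaphorase/resazurin to fluorescence (540/590 nm); concentration-response curves normalized to no-enzyme control.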
GLS inh = inhibitors of human glutaminase (GLS); GLS enzymatic activity, qHTS titration; Potency, µM (doses to about 45.5 µM), for inactives: at the highest dose activity change, negative = inhibition, most hits filed as inhibitors; actives 0.21% (n = 410,000); AID 624170; note: potency is the fitted concentration of half-maximal effect
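Compounds were pin-transferred onto hKGA, after which L-glutamine (1 mM solution) and a detection mix of glutamate oxidase, HRP and Amplex Red were added. Initial and 30 min RT fluorescence reads were collected.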
rTrxR1 inhibitor = inhibitors of rat thioredoxin reductase 1 | O89049 | recombinant rTrxR1, NADPH fluorescence consumption, selenite substrate | Potency, µM (top dose mostly 114 µM), for the others: at the highest dose activity change, negative = inhibition, hits mostly inhibitors | actives 1% (n = 390,000) | AID 588453; note: potency is the fitted concentration of half-maximal effect; nearly all actives have a fitted effect of over 65% in size
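Rat TrxR1 (90 nM in the dispensed reagent) was pre-reduced with 400 uM NADPH for 5 min at room temperature, then incubated with compound for 15 min. After 400 uM selenite was added, NADPH fluorescence (Ex 340/Em 450 nm) was followed for 8 min.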
PKM2 act = PKM2 (human) enzyme activation. P14618. Potency, µM (titrated, usually from 57.5 µM), for inactives: top-dose activation, actives largely listed as activators. purified PKM2, Kinase-Glo ATP luminescence, activation; response scale: 0% is enzyme alone, no compound. actives 0.34% (n = 260,000). AID 1631; note: potency is the fitted concentration of half-maximal effect; nearly all actives have a fitted effect of over 55% in size
Target sequence (P14618 whole entry, looked up): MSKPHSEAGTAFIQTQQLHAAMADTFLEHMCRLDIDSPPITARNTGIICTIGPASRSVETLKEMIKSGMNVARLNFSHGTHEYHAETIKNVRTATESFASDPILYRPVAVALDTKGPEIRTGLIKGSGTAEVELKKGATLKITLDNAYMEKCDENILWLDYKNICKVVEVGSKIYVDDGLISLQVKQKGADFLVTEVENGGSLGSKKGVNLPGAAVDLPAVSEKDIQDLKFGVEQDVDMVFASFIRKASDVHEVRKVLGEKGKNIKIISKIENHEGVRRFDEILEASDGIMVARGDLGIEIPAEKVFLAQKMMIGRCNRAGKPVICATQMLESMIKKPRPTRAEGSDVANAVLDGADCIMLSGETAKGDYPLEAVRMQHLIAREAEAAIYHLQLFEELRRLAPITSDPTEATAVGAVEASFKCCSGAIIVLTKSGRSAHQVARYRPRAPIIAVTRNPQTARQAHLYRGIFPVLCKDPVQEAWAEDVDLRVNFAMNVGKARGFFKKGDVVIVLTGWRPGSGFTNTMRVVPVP
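ATP formation by purified human PK-M2, quantified via coupled luciferase luminescence after 1 h at room temperature with 0.1 mM ADP and 0.5 mM PEP final.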
LDHA inh = LDHA (human) enzyme inhibition; P00338; purified LDHA, NADH/diaphorase-resazurin fluorescence; active compounds read low; activity change, % (values are at about 110 or 230 µM); actives 0.15% (n = 480,000); AID 1347041; in the data active = activity change below about -30%; inconclusive = mostly about -25% to -30%;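 note: plate controls were DMSO wells for no effect and wells without enzyme for full effect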
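Remaining NADH was detected by diaphorase (0.133 mg/mL) converting 37 µM resazurin to fluorescent resorufin, read at 0 and 20 minutes. The preceding 5-minute room-temperature reaction used 2 nM LDHA, 0.2 mM sodium pyruvate and 0.06 mM NADH at pH 7.4.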
The depositor's hits bear a star; ? = inconclusive; . = not tested or not shown; [ ] = remark or other dose. An excerpt weighted towards active compounds, which were near 1.4% of everything screened. Unless noted, calls come from the whole dose curve; as a rule, active = well fitted curve in the direction sought with a large enough effect; inconclusive = small, poorly fitted or top-dose-only effect, or another doubt; inactive = no such curve, though single readings can be large; an effect the other way counts as inactive or inconclusive. Unless noted, % is set by controls: 0 for no effect and ±100 for the full control effect.

SMILES	TrxR1 substrate	IDH1 R132H inh	GLS inh	rTrxR1 inhibitor	PKM2 act	LDHA inh
S=c1[nH]c2ccccc2n1CCc1ccccc1	.	.	.	.	.	-2
NC(=O)c1ccc(N2CCN(c3ccc(O)cc3)CC2)c([N+](=O)[O-])c1	0%[57.1 µM]	2%	13µM*	-7%[57.1 µM]	20%	23
Fc1cccc(Cl)c1CNc1ccc(N2CCCC2)cc1	3%[57.1 µM]	31%	7.9µM*	4µM*	12%	21
Cc1cccc(NC(=O)COC(=O)c2ccc([N+](=O)[O-])o2)c1C	-3%[57.1 µM]	6%	6%	?	2%	2
c1ccc(-c2nc(-c3ccco3)cs2)nc1	16%	5%	20%	18µM*	?	0
O=c1[nH]c(-c2ccc(-c3cccc(Cl)c3)o2)nc2ccccc12	13%	.	-4%	50µM*	.	-1
COc1ccc(Cl)cc1Nc1ncnc2c1c(-c1ccccc1)cn2-c1cccc(C(F)(F)F)c1	.	.	.	.	.	4
CCCOc1ccccc1C(=O)N1CCC(c2nc3ccccc3o2)CC1	.	.	.	.	.	16
O=C(CN1CCCN(S(=O)(=O)c2ccc(Br)cc2)CC1)Nc1cccc(C(F)(F)F)c1	-7%	1%	2%	50µM*	.	1
COc1ccc(C2=NN(C(C#N)c3ccc(OC)c(OC)c3)C(c3ccccc3)C2)cc1 (stereo not given)	-7%	3%	-11%	?	-6%	3
C/C=C(\C)C(=O)Nc1cccc(C2=NOC3(C2)C[C@@H](C(N)=O)N(C(=O)/C(C)=C/C)C3)c1 (stereo not given in full)	5%[57.1 µM]	5%	-7%	19%[57.1 µM]	-1%	-2
CC(=O)N(c1ccc(Cl)cc1)c1cn(C(C)=O)c2ccccc12	2%	0%	-10%	15%	2%	-6
O=S(=O)(NCCO)c1cc(Cl)ccc1Cl	.	.	.	.	.	-1
CC(C)N(CC(O)COCc1ccccc1Cl)CC(O)COc1cccc2ccccc12 (stereo not given)	.	.	.	.	.	8
O=C(CC(Nc1cccc(Cl)c1Cl)C(=O)OCC(=O)c1cccs1)c1ccccc1 (stereo not given)	4%	3%	3%	?	-1%	-7
CCNc1nc(NCC)nc(OCCOC(=O)c2ccccc2)n1	-4%	9%	-6%	3%	14µM*	-11
CC1(C)CC(NC(=O)C2CCC(CNC(=O)CNC(=O)c3ccccc3)CC2)CC(C)(C)N1 (stereo not given)	.	.	.	.	.	-1
CCOC(=O)c1cc(C#N)c(=S)[nH]c1C	-7%	-2%	-9%	7.9µM*	-6%	-6
COc1ccc(C(=O)COC(=O)Cn2nnc3ccccc32)cc1Br	1%	10%	-4%	15%	-1%	-4
CN(Cc1ccc(Cl)cc1)S(=O)(=O)c1cn(C)c(=O)n(C)c1=O	.	.	.	.	.	5
O=C(Cc1ccc([N+](=O)[O-])cc1)c1c(O)cc(O)cc1O	4%	4%	25%	3.5µM*	?	-2
Cc1ccccc1S(=O)(=O)Cc1ccc(C(=O)N(C)C2CCCCC2)o1	4%	-6%	-7%	56µM*	.	-1
O=C1CCCC2=C1C(c1ccc(F)cc1F)Nc1nonc1N2 (stereo not given)	.	.	.	.	.	-33*
COc1ccc(S(=O)(=O)N2CCN(CC3CC=CCC3)CC2)cc1 (stereo not given)	-9%	1%	-2%	18%[57.1 µM]	2%	-15
CC1=NN(c2ccc(Cl)c(C(=O)O)c2)C(=O)C1	-5%	-3%	13µM*	28%	3%	1
SMILES	TrxR1 substrate	IDH1 R132H inh	GLS inh	rTrxR1 inhibitor	PKM2 act	LDHA inh
Cc1ccc(/C=N/Nc2cc(C)nc(NCc3ccccc3)n2)cc1	-14%	-3%	8%	-5%	-2%	-6
Cc1cc(C)c(S(=O)(=O)c2c(C)cccc2C)c(Cl)n1	13%	15%	11µM*	28%	1%	-6
CCOc1cc(NC(=S)NCCCN2CCOCC2)c(OCC)cc1NC(=O)CC(C)C	1%[57.1 µM]	-3%	4%	22µM*	0%	5
CC(C)(C)c1ccc(/C=N/OCC(=O)N2CCC(Cc3ccccc3)CC2)cc1	.	.	.	.	.	8
CC(=O)c1ccc2c(c1)C1C=CCC1C(c1ccc(S(=O)(=O)N3CCOCC3)cc1)N2 (stereo not given)	-9%	2%	10%	50µM*	8%	15
COc1cc(F)c(S(=O)(=O)N2CCCN(S(=O)(=O)c3ccc4c(c3)OCCO4)CC2)c(F)c1	.	.	.	.	.	-2
CCC(C)NC(=O)c1cc(Sc2cccc(Cl)c2)nc2ccccc12 (stereo not given)	3%[57.1 µM]	10%	5%	5%[57.1 µM]	.	1
Cc1nn(-c2ccc3nncn3n2)c2c1C(c1ccccc1)CC(=O)N2 (stereo not given)	.	.	.	.	.	-9
CC(C)COc1ccc(C(=O)Nc2nonc2-c2ccc(OC(C)C)cc2)cc1	.	.	.	.	.	-30*
COc1ccc(COc2ccc(C#N)cc2Cl)cc1F	.	.	.	.	.	-5
Cc1ccc(NS(=O)(=O)c2c(C)nc3sccn3c2=O)cc1	-2%[57.1 µM]	6%	7%	5%[57.1 µM]	10µM*	-8
COc1ccc(CC(=O)Nc2cc(=O)n(C)c(=O)n2C)cc1	2%	6%	-1%	19%	16µM*	-3
COc1ccccc1-c1ccc(/C=C2\C=CC(=O)O2)o1	2%[57.1 µM]	16%	-1%	14µM*	7%	10
O=C(COC(=O)c1ccc(S(=O)(=O)N2CCCCC2)cc1)NCc1ccco1	7%[57.1 µM]	6%	63%	22%[57.1 µM]	-1%	-9
C=CS(=O)(=O)c1sc(Cl)c(N2CCOCC2)c1[N+](=O)[O-]	0%	?	?	0.32µM*	0%	1
CC(=O)Nc1ccc(CNC2CCCc3ccccc32)cc1 (stereo not given)	.	.	.	.	.	2
CC(C(=O)Nc1ccc(OC(F)(F)F)cc1)N1CCN(c2ccc([N+](=O)[O-])c3cnccc23)CC1 (stereo not given)	.	.	.	.	.	16
O=S1(=O)CC(N2CC=CC2)CN1C1CCCCC1 (stereo not given)	.	.	11µM*	.	.	-4

From PubChem
